# Records with an inconclusive call do not appear. Calls of active or inactive are those of the source.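 The calls were made as follows, unless noted: active = normalized viability below 100% at a tested concentration; inactive = the rest.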
# Key:
# [1] = viability loss in pontine glioma line – cell-based, SU-DIPG-XVII, MIPE5.0, CellTiter-Glo, qHTS, dose response (AID 1347060; cut-off not given, nearly all actives have AC50 up to about 26 µM); settings: CellTiter-Glo ATP luminescence
# [2] = viability loss in pontine glioma line – cell-based, JHH-DIPG-1, MIPE4.0, CellTiter-Glo, qHTS, dose response (AID 1347062; cut-off not given, nearly all actives have AC50 up to about 27 µM); settings: JHH-DIPG-1 viability, CellTiter-Glo ATP luminescence
# [3] = viability loss in pontine glioma line – cell-based, SU-DIPG-IV, MIPE4.0, CellTiter-Glo, qHTS, dose response (AID 1347063; cut-off not given, nearly all actives have AC50 up to about 30 µM;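 also: compound exposure lasted 48 hours before the viability readout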); settings: CellTiter-Glo ATP luminescence
# [4] = growth inhibition of DIPG cells – cell-based, MIPE4.0 library, CellTiter-Glo luminescence, qHTS (AID 1347066; cut-off not given, nearly all actives have AC50 up to about 30 µM;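 also: cells exposed to compound for 48 hours before readout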); settings: SU-DIPG-VI viability, CellTiter-Glo ATP luminescence
# [5] = JHH-DIPG-1 glioma cell viability, MIPE5.0 library, CellTiter-Glo luminescence, qHTS (AID 1347067; cut-off not given, nearly all actives have AC50 up to about 26 µM;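 also: cells exposed to compound for 48 hours before readout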); settings: JHH-DIPG-1 glioma viability, CellTiter-Glo ATP luminescence
# [6] = viability loss with induced miR-34 in A549 – imaging, A549 dox-inducible miR-34, nuclei and caspase counts, primary screen (AID 1347080;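 active = compounds whose cell count with miR-34 switched on is under 0.7 times the count with it off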); settings: A549 miR-34 inducible, Hoechst nuclei count, 48 h
# [7] = compounds altering HSF1 focus formation in cells – imaging, Selleck Cancer Library (AID 1347162; in the data active = plate-normalised HSF1 focus index below about 0.46); settings: human cells, HSF1 nuclear foci imaging, at 10 µM; SSMD: measured here: HSF1 foci SSMD mean; cell count: measured here: cell number; plate-normalised HSF1 focus index: stronger effect = lower value
# [8] = MELAS cybrid and Rieske KO viability enhancers – cell-based, MELAS cybrids, Rieske KO mouse fibroblasts, CellTiter-Glo, primary screen (AID 1508586;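 active = mean z-score across replicates of 1.96 or higher in either the MELAS or the Rieske mutant cell line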;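 also: z relative to plate mean and SD of compound and empty wells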); settings: low glucose
# [9] = drug combination growth inhibition, ovarian cancer – cell-based, oncology-focused library, rucaparib conditional, profiling panel (AID 1508598); settings: patient-derived ovarian cancer cells, CellTiter-Glo viability, 144 h, stronger effect = lower value
# [10] = growth inhibition, single agent or in combination, cell-based, chromothripsis tumors, cisplatin or BGB combos (AID 1671449; in the data active = inhibition above about 80%;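 also: cells exposed for 96 hours; 0% = vehicle DMSO and 100% = killing by high DMSO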); settings: LFS_MB_P medulloblastoma cells
# [11] = growth inhibition, single agent and combos, cell-based, chromothripsis tumors, cisplatin or BGB combos (AID 1671450; in the data active = inhibition above about 80%;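 also: cells exposed to compound for four days; 0% = vehicle DMSO and 100% = cell killing by high DMSO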); settings: HDN33 neuroblastoma cells, stronger effect = higher value
# [12] = growth inhibition, single agents and combos, ICB984, cell-based, cisplatin or BGB combos, synergistic combos for chromothripsis tumors (AID 1671451; call rule not given here;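 also: cells exposed for 96 hours before readout; 0% = vehicle DMSO and 100% = killing by high DMSO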); settings: ICB984 medulloblastoma cells, drug combinations, stronger effect = higher value
# [13] = growth inhibition, single agents and combos, HTB85, cell-based, BGB or cisplatin IC20 combos, synergistic combos for chromothripsis tumors (AID 1671453; in the data active = inhibition above about 80%;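 also: cells exposed for 96 hours before readout; 0% = vehicle DMSO and 100% = high DMSO killing control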); settings: HTB85 osteosarcoma cells, drug combinations, stronger effect = higher value
# [14] = growth inhibition, MDA-MB-436, cell-based, BGB or cisplatin combos, synergistic combos for chromothripsis tumors (AID 1671458; call rule not given here;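 also: cells exposed for 96 hours; 0% = vehicle DMSO and 100% = killing by high DMSO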); settings: MDA-MB-436 breast carcinoma growth inhibition, drug combinations, stronger effect = higher value
# [15] = BT084 cell growth, single and combined drugs, ICGC_MB145, cisplatin and BGB IC40 combos (AID 1671461; in the data active = inhibition above about 80%;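 also: cells exposed to drugs for 96 hours; 0% = vehicle DMSO and 100% = high DMSO full killing control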); settings: BT084 medulloblastoma cells, drug combinations, stronger effect = higher value
# [16] = RCMB18 cell growth, single agent and combined, cisplatin and BGB IC40 combos (AID 1671462; in the data active = inhibition above about 80%;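 also: cells exposed to compound for four days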); settings: RCMB18 medulloblastoma cells, stronger effect = higher value
# [17] = CRL1545 cell growth, single agent and combined, cisplatin and BGB IC20 combos (AID 1671464; in the data active = inhibition above about 80%;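 also: cells exposed to compound for 96 hours before readout; 0% = vehicle DMSO and 100% = high DMSO killing control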); settings: CRL1545 osteosarcoma cells, stronger effect = higher value
# [18] = measured here: with BGB IC20 combination, at 0.5 µM
# [19] = measured here: with cisplatin IC20 combination, at 0.5 µM
compound,measurement,setting,value
O=C(O)[C@H](Cc1c[nH]c2ccccc12)N1C(=O)c2ccccc2C1=O,outcome,[1],inactive
same,outcome,[2],inactive
same,outcome,[3],inactive
same,outcome,[4],inactive
same,outcome,[5],inactive
same,fold change,"[6]; stronger effect = lower value, cell number ratio, induced over uninduced",0.96 (inactive)
same,fold change,[6]; measured here: relative caspase fold change +Dox/-Dox,0.441
same,cell count,"[6]; measured here: total cells with miR-34 induction, stronger effect = lower value",7740
same,cell count,[6]; measured here: total cells without miR-34 induction,8070
same,SSMD,[7],2.52
same,cell count,[7],7570
same,plate-normalised HSF1 focus index,[7],1.16 (inactive)
same,z-score,"[8]; MELAS cybrid survival, CellTiter-Glo 48 h, stronger effect = higher value",-0.375 (inactive)
same,z-score,"[8]; Rieske KO mouse fibroblast survival, CellTiter-Glo 72 h",-0.075
same,viability,"[9]; at 0.000305 µM, OCI-C5x cells, with rucaparib 10 µM, 100% = cells with rucaparib alone",113% (inactive)
same,viability,"[9]; at 0.000305 µM, OCI-C5x cells, without rucaparib",103% (inactive)
same,viability,"[9]; at 0.000305 µM, OCI-P5x cells, with rucaparib 20 µM, 100% = cells with rucaparib alone",84.4% (active)
same,viability,"[9]; at 0.000305 µM, OCI-P5x cells, without rucaparib",85.2% (active)
same,viability,"[9]; at 0.00122 µM, OCI-C5x cells, with rucaparib 10 µM, 100% = cells with rucaparib alone",126% (inactive)
same,viability,"[9]; at 0.00122 µM, OCI-C5x cells, without rucaparib",108% (inactive)
same,viability,"[9]; at 0.00122 µM, OCI-P5x cells, with rucaparib 20 µM, 100% = cells with rucaparib alone",92% (active)
same,viability,"[9]; at 0.00122 µM, OCI-P5x cells, without rucaparib",93.9% (active)
same,viability,"[9]; at 0.00488 µM, OCI-C5x cells, with rucaparib 10 µM, 100% = cells with rucaparib alone",118% (inactive)
same,viability,"[9]; at 0.00488 µM, OCI-C5x cells, without rucaparib",117% (inactive)
same,viability,"[9]; at 0.00488 µM, OCI-P5x cells, with rucaparib 20 µM, 100% = cells with rucaparib alone",89.2% (active)
same,viability,"[9]; at 0.00488 µM, OCI-P5x cells, without rucaparib",93.1% (active)
same,viability,"[9]; at 0.0195 µM, OCI-C5x cells, with rucaparib 10 µM, 100% = cells with rucaparib alone",116% (inactive)
same,viability,"[9]; at 0.0195 µM, OCI-C5x cells, without rucaparib",115% (inactive)
same,viability,"[9]; at 0.0195 µM, OCI-P5x cells, with rucaparib 20 µM, 100% = cells with rucaparib alone",91% (active)
same,viability,"[9]; at 0.0195 µM, OCI-P5x cells, without rucaparib",97.2% (active)
same,viability,"[9]; at 0.0781 µM, OCI-C5x cells, with rucaparib 10 µM, 100% = cells with rucaparib alone",109% (inactive)
same,viability,"[9]; at 0.0781 µM, OCI-C5x cells, without rucaparib",117% (inactive)
same,viability,"[9]; at 0.0781 µM, OCI-P5x cells, with rucaparib 20 µM, 100% = cells with rucaparib alone",87.1% (active)
same,viability,"[9]; at 0.0781 µM, OCI-P5x cells, without rucaparib",98.7% (active)
same,viability,"[9]; at 0.313 µM, OCI-C5x cells, with rucaparib 10 µM, 100% = cells with rucaparib alone",115% (inactive)
same,viability,"[9]; at 0.313 µM, OCI-C5x cells, without rucaparib",119% (inactive)
same,viability,"[9]; at 0.313 µM, OCI-P5x cells, with rucaparib 20 µM, 100% = cells with rucaparib alone",63.7% (active)
same,viability,"[9]; at 0.313 µM, OCI-P5x cells, without rucaparib",54.2% (active)
same,viability,"[9]; at 1.25 µM, OCI-C5x cells, with rucaparib 10 µM, 100% = cells with rucaparib alone",110% (inactive)
same,viability,"[9]; at 1.25 µM, OCI-C5x cells, without rucaparib",116% (inactive)
same,viability,"[9]; at 1.25 µM, OCI-P5x cells, with rucaparib 20 µM, 100% = cells with rucaparib alone",91.1% (active)
same,viability,"[9]; at 1.25 µM, OCI-P5x cells, without rucaparib",105% (inactive)
same,viability,"[9]; at 5 µM, OCI-C5x cells, with rucaparib 10 µM, 100% = cells with rucaparib alone",114% (inactive)
same,viability,"[9]; at 5 µM, OCI-C5x cells, without rucaparib",124% (inactive)
same,viability,"[9]; at 5 µM, OCI-P5x cells, with rucaparib 20 µM, 100% = cells with rucaparib alone",87.9% (active)
same,viability,"[9]; at 5 µM, OCI-P5x cells, without rucaparib",107% (inactive)
same,inhibition,"[10]; at 0.5 µM, stronger effect = higher value",-11.4% (inactive)
same,inhibition,"[10]; measured here: combination with BGB IC20, at 0.005 µM",-13.3%
same,inhibition,"[10]; measured here: combination with BGB IC40, at 0.005 µM",-16.5%
same,inhibition,"[10]; measured here: combination with BGB IC40, at 0.05 µM",-16.7%
same,inhibition,"[10]; measured here: combination with cisplatin, at 0.5 µM, stronger effect = higher value",-21.3%
same,inhibition,"[10]; measured here: combination with cisplatin, at 5 µM, stronger effect = higher value",-30.6%
same,inhibition,"[11]; BGB combo, at 5 µM",-27.5%
same,inhibition,[11]; at 0.5 µM,-36.3% (inactive)
same,inhibition,"[11]; cisplatin combo, at 5 µM",-28.6%
same,inhibition,[11]; [18],-35.8%
same,inhibition,[11]; [19],-38.5%
same,inhibition,"[11]; single agent, at 5 µM",-17%
same,inhibition,"[12]; BGB IC20 combo, at 0.005 µM",2.36%
same,inhibition,"[12]; BGB IC40 combo, at 0.005 µM",-26.6%
same,inhibition,"[12]; BGB IC40 combo, at 0.05 µM",4.66%
same,inhibition,[12]; at 0.5 µM,-28.2% (inactive)
same,inhibition,"[12]; cisplatin combo, at 0.05 µM",1.23%
same,inhibition,"[12]; cisplatin combo, at 0.5 µM",-24.8%
same,inhibition,"[12]; cisplatin combo, at 5 µM",-12.9%
same,inhibition,"[12]; measured here: 5 uM single agent, at 5 µM",3.99%
same,inhibition,[13]; at 0.5 µM,-21.8% (inactive)
same,inhibition,"[13]; measured here: with BGB IC20, at 0.5 µM",-19.3%
same,inhibition,"[13]; measured here: with BGB IC20, at 5 µM",-13.7%
same,inhibition,"[13]; measured here: with cisplatin IC20, at 0.5 µM",-26.1%
same,inhibition,"[13]; measured here: with cisplatin IC20, at 5 µM",-16.9%
same,inhibition,"[13]; single agent, at 5 µM",-18.1%
same,inhibition,[14]; at 0.5 µM,-15.2% (inactive)
same,inhibition,"[14]; measured here: BGB combination, at 0.5 µM",-12%
same,inhibition,"[14]; measured here: BGB combination, at 5 µM",-8.16%
same,inhibition,"[14]; measured here: cisplatin combination, at 0.5 µM",-19.2%
same,inhibition,"[14]; measured here: cisplatin combination, at 5 µM",-7.27%
same,inhibition,[15]; at 0.5 µM,-10.1% (inactive)
same,inhibition,"[15]; cisplatin combination, at 0.5 µM",-26.2%
same,inhibition,"[15]; cisplatin combination, at 5 µM",-3.75%
same,inhibition,"[15]; measured here: BGB IC40 combination 0.05 uM, at 0.05 µM",-4.25%
same,inhibition,"[15]; single agent, at 5 µM",-4.64%
same,inhibition,[16]; at 0.5 µM,-10.5% (inactive)
same,inhibition,"[16]; cisplatin combo, at 5 µM",-5.73%
same,inhibition,"[16]; measured here: BGB IC40 combination, at 0.05 µM",-15.4%
same,inhibition,"[16]; measured here: combination with cisplatin, at 0.5 µM",-22.8%
same,inhibition,"[16]; single agent, at 5 µM",-14.1%
same,inhibition,[17]; at 0.5 µM,-39.1% (inactive)
same,inhibition,[17]; [18],-34.3%
same,inhibition,[17]; [19],-43.9%
same,inhibition,"[17]; single agent, at 0.05 µM",-29.1%
same,inhibition,"[17]; single agent, at 5 µM",-40.2%
